Among all 290,000 compounds or so, about 27,000 (9.3%) were called active. The list comes from a sample in which actives are over-represented; it also holds similar structures and randomly drawn compounds. Values without a mark were called inactive. Cut-off read from the data, not from the text of the source: active = inhibition mostly above about 28% (no sharp cut-off); inactive = mostly below about 43%.

This passage reports inhibition results from PubChem BioAssay AID2315 (National Center for Advancing Translational Sciences (NCATS), 2010).

The assay in a line: A qHTS for Small Molecule Inhibitors of Shiga Toxin. Note: 0% is about no effect. The note with it: Vero cells, Shiga toxin protein synthesis inhibition reporter; at 38.7 µM, stronger effect = higher value.
Consider `COc1ccc(S(=O)(=O)Nc2cccc3cccnc23)c(N)c1`, for which the inhibition was -26.8%. With `COC(=O)CNC(=O)c1ccccc1F`, the inhibition is -15.6%. The same measure for `CCOC(=O)N1CCN(CC(=O)Nc2cc(C)nn2-c2nc3ccccc3s2)CC1`: -4.88%; for `O=C(COC(=O)c1c2c(nc3ccccc13)/C(=C\c1cccs1)CCC2)Nc1ccccc1Cl`: 24.9%. The same measure for `O=C(Nc1cccnc1)c1cc(Cl)ccc1Cl`: -11.4%; for `O=C(Nc1ccc(N2CCOCC2)cc1)c1ccc2c(c1)OCO2`: 76.4% (active). For `O=C(/C=C/Nc1ccccc1)c1cnc(-c2ccccc2)s1`, the inhibition was -10.9%. For `O=C(COc1ccc(Cl)cc1Cl)N/N=C/c1ccccn1`, the inhibition is 8.65%. The figure for `Nc1nc(SCC(=O)Nc2cc(C(F)(F)F)ccc2Cl)[nH]c(=O)c1NC(=O)c1ccco1` is -1.11%; for `COc1cccc(-c2nc(CS(=O)CC(=O)NCc3ccc(F)cc3)c(C)o2)c1` (stereo not given) it is -9.69%. The same measure for `COCCCNC(=S)NC(=O)c1ccc([N+](=O)[O-])cc1`: 34% (active).

As to `CCc1c(C)nc(SCC(=O)NC2CCCC2)[nH]c1=O`, the inhibition was -6.89%. The same measure for `Brc1ccc(-c2nnc(-c3ccccc3)o2)o1`: 71.5% (active); for `O=C(N/N=C/c1cccnc1)c1cc2ccccc2cc1O`: 87.2% (active). The same measure for `CCc1ccc(N(CC(=O)NCc2cccnc2)S(=O)(=O)c2ccccc2)cc1`: 9.02%; for `CCc1ccc(Nc2nnc(SCC(=O)c3ccc4c(c3)NC(=O)CO4)s2)cc1`: 32.3%; for `Cc1ccc(C)c(C(=O)N2CCC(n3nccc3NC(=O)C3CC3)CC2)c1`: -24.8%. The figure for `CCn1ccnc1CNC(=O)CC1C(=O)NCCN1CCCc1ccccc1` (stereo not given) is 12.9%; for `COc1ccc2c(c1)C(c1cccs1)=NNC(c1cccnc1)=N2` it is 39.6%; for `Cc1nn(-c2ccccc2)c(-n2cccc2)c1C(=O)O` it is -10.5%.

Consider `COc1ccc(NC(=O)COc2ccc(C(=O)c3ccc(F)cc3)cc2)cc1S(N)(=O)=O`, for which the inhibition is -4.25%.

For the compound `O=C1COc2ccc(S(=O)(=O)Nc3ccc(OC(F)(F)F)cc3)cc2N1`, the inhibition is -4.37%.

Regarding `CSCCC(NC(=O)c1ccc(Cl)cc1Cl)C(=O)NNC(=O)c1csc(N2CCOCC2)n1` (stereo not given), the inhibition was 23.2%. Take `Cc1ccc(C(=O)N/C(=C/c2cccnc2)C(=O)O)cc1`: the inhibition was 14.9%. Regarding `Cn1c(NN)nc2sc3c(c2c1=O)CCC3`, the inhibition was 12.5%. The same measure for `Cc1c(C(=O)Nc2ccccc2)sc2nc3n(c(=O)c12)CCCCC3`: 95.7% (active); for `Cn1c(=O)c2c(nc(N3CCCCCC3)n2CC(=O)c2ccc(Br)cc2)n(C)c1=O`: 2.71%; for `COc1cc([N+](=O)[O-])cc([N+](=O)[O-])c1NC(=O)N1CCOCC1`: -11.6%.

Consider `COc1ccc(-c2noc(CNC(=O)C(C)Oc3ccccc3)n2)cc1` (stereo not given), for which the inhibition was 11.6%. Take `CN(C(=O)CCNC(=O)Cn1ccc2ccccc2c1=O)c1ccc(Br)cc1`: the inhibition is -19.7%.

With `O=C(C[n+]1ccccc1)N/N=C/c1ccc(O)cc1`, the inhibition was 30.3%. The same measure for `Nc1ccc(-c2nnc(-c3ccccc3)o2)cc1`: 71.6% (active); for `Cc1cc2ncn(CCCCOc3ccccc3)c2cc1C`: -3.93%. With `Cc1ccc(NS(=O)(=O)c2ccc(F)cc2)nc1`, the inhibition is -8.43%.

`COc1ccc(NS(=O)(=O)c2ccc(NC(C)=O)cc2)cc1OC`: the inhibition was -6.59%. The same measure for `COc1ccccc1NC(=O)CCN1CCN(c2ccc(Cl)cc2)CC1`: -2.18%. The same measure for `Nc1ccc(C(=O)Nc2ccccc2N)cc1`: 46.6%; for `Cc1nnc2n1N=C(c1ccccc1)CS2`: -5.72%; for `CC(C)CCn1c(=O)c2c(nc3n2CCCN3Cc2ccccc2)n(C)c1=O`: -11.9%. The same measure for `O=C(/C=C/Sc1ncn[nH]1)c1ccc(Cl)cc1`: 32.3% (active).

As to `Cc1cc(=O)oc2cc(OCC(=O)N3CCN(c4ccc(F)cc4)CC3)c(Cl)cc12`, the inhibition was -2.97%. The same measure for `Cc1nc2ccc(N3CCN(C)CC3)cc2nc1C`: 41.4% (active). The same measure for `COc1ccc(-n2c(=O)[nH]c3cc(C(=O)NCCc4ccc(OC)c(OC)c4)ccc3c2=O)c(OC)c1`: 3.16%; for `O=C(Cc1cccc2ccccc12)NCCC1=CCCCC1`: -13.5%. Turning to `CC(=O)Nc1ccc(C(=O)Nc2nc(-c3cc(C)n(Cc4ccccc4)c3C)cs2)cc1`, the inhibition is -6.21%.

With `CS(=O)(=O)c1ccc(Cl)c(NC(=O)Nc2ccccc2)c1`, the inhibition is 38.5%. As to `Cc1ccc(C)c(CN2CCC(CNC(=O)Nc3ccc(C)c(F)c3)CC2)c1`, the inhibition is 9.21%. The figure for `Cc1cc(/C=C2/C(=N)N3C(=NC2=O)SN=C3S(C)(=O)=O)c(C)n1-c1ccccc1` is 98% (active); for `O=C(CCC(=O)c1cccs1)NC1CCCCCC1` it is 29.7%. The same measure for `CCCN1C2=C(C(=O)CCC2)C(c2ccc(O)c(Br)c2)C2=C1CCCC2=O`: 6.12%.

Turning to `O=C(CSc1nc(-c2ccccc2)cs1)Nc1cccc([N+](=O)[O-])c1`, the inhibition is 81.3% (active).

Consider `CC(C)n1c(COc2ccccc2)nc2ccccc21`, for which the inhibition is -5.6%. Regarding `CSc1ccccc1NC(=O)c1ccc2c(c1)CCN2S(C)(=O)=O`, the inhibition is 38.2% (active).

With `O=C(c1ccccc1F)N1CCN(S(=O)(=O)c2ccc(Br)cc2)CC1`, the inhibition is -11.4%.

On to `Brc1cccc(-c2nnc3n2CCC3)c1`, for which the inhibition is -4.22%. The same measure for `CCn1nc(C)c(CNC(=O)C2CCC(=O)N(Cc3cccc(F)c3)C2)c1C` (stereo not given): -13.2%; for `COc1ccc(C(=O)CSc2nnnn2C)c(OC)c1`: 32.4%. The figure for `O=C(NCCc1ccccc1)c1ccc2c(c1)N(Cc1ccccc1)CCS2` is 59.8% (active). The figure for `O=C(CNC(=O)COc1ccccc1)NCCc1ccccn1` is -6.4%; for `O=C(NC(Cc1ccc(O)cc1)C(=O)O)/C(=C/c1ccccc1)NC(=O)c1ccccc1` (stereo not given) it is 8.2%. Consider `CSc1ncccc1C(=O)OCC(=O)N1CCOCC1`, for which the inhibition was -2.04%.

On to `CCOc1cc(C(=S)N2CCOCC2)ccc1O`, for which the inhibition is -8.19%. For the compound `CC(CN1CCOCC1)OC(=O)c1ccc(Cl)cc1Cl` (stereo not given), the inhibition is 38.1%. The same measure for `O=C(NC1CCCC1)C(c1ccco1)N(C(=O)c1csnn1)c1ccccc1` (stereo not given): -6.47%.

Regarding `COc1ccc2c(c1OC)C(=O)OC2c1c(O)nc(SC)n(-c2ccccc2)c1=O` (stereo not given), the inhibition is -8.28%. The figure for `COCCNc1ncnc2c1nc1n2CCCC1` is -7.74%. The same measure for `O=C(O)c1cc(S(=O)(=O)N(Cc2ccccc2)c2ccccc2)ccc1Cl`: -7.94%; for `CC(=O)Nc1cccc(-c2nc3ccccc3s2)c1C`: 60.4% (active). The figure for `COc1ccc(N2CCN(C(=O)[C@@H](NC(=O)c3cc(OC)cc(OC)c3)C(C)C)CC2)cc1` is 2.67%.

With `Cc1ccc(CNC(=O)C2CCCN2S(=O)(=O)c2ccc3c(c2)C(C)(C)C(=O)N3C)cc1` (stereo not given), the inhibition is -2.07%. The figure for `COC(=O)[C@]1(S(=O)(=O)c2ccccc2)C[C@@H]2ON=C(c3ccc(OC)cc3)[C@@H]2C1` is 13.5%; for `CCc1nn(CCCC(=O)Nc2ccc(C)c(C)c2)c(=O)c2cc3occc3n12` it is -3.08%; for `c1ccc(-c2cc(-c3nnc4sc(-c5ccccn5)nn34)[nH]n2)cc1` it is 11.6%.

`COc1cc(OC)c2c(C)cc(=O)oc2c1C(CCN1CCCCC1)c1ccc(N(C)C)cc1` (stereo not given): the inhibition was -4.37%. The figure for `CC(C)CNC(=O)C(=O)Nc1ccc(N(C)C)cc1` is 55.1% (active). For `Cn1cnc2c1c(=O)n(Cc1ccccc1C#N)c(=O)n2C`, the inhibition was -8.82%.

Turning to `COc1cccc(OC)c1C(=O)Nc1ccc2c(c1)n(C)c(=O)n2C`, the inhibition is -1.01%.

For `Cn1c(NC(=O)c2ccc3c(c2)OCO3)cc(=O)n(C)c1=O`, the inhibition was -7.32%. The figure for `CCOc1ccc2nc(Nc3nc4ccc(NC(C)=O)cc4s3)sc2c1` is 50.5%. The same measure for `Cc1nc(/N=C(\N)NC(=O)NC2CCCCC2)nc2ccccc12`: 30.3% (active); for `COc1ccccc1-c1nnc(NC(=O)c2ccc3ncsc3c2)o1`: 92.1% (active); for `COc1ccc(-c2cc(=O)oc3cc(OC(C)C(=O)NCC4CCC(C(=O)O)CC4)ccc23)cc1` (stereo not given): -4.72%. The figure for `CCCCCN1CC(O)=C(c2nc(-c3ccc(Cl)cc3)cs2)C1=N` is 23.2%.

As to `Cc1ccc(S(=O)(=O)NNC(=O)/C=C/c2cccc(F)c2)cc1`, the inhibition is -5.71%.

As to `COc1ccc(NC(=O)c2cccc(Cl)c2)c[n+]1[O-]`, the inhibition is -4.4%. As for `CCOc1ccc(C2NC(=S)NC3=C2CCc2ccccc23)cc1` (stereo not given), the inhibition was 50.5% (active). `COc1ccccc1C(=O)NNC(=O)c1ccc(NC(=O)c2ccccc2)cc1`: the inhibition was -13.9%. Turning to `N#CC(=C1CCCC1)c1nc(-c2ccc(Cl)cc2)cs1`, the inhibition is 50.4% (active).

As to `CNS(=O)(=O)c1cccc(C(=O)NC2CCCc3ccccc32)c1` (stereo not given), the inhibition is 2.04%.

As for `CC1CN(C(=S)Nc2ccc(S(N)(=O)=O)cc2)CC(C)O1` (stereo not given), the inhibition is -8.32%. The same measure for `CSCC[C@H](NC(=O)N1CCn2c1nc1ccccc12)C(=O)NC1CCCCC1`: 21.5%; for `COc1cc(NC(=O)C2=CC(c3ccco3)=NS(=O)(=O)N2C)cc(OC)c1OC`: -2.22%. The same measure for `COCCCNS(=O)(=O)c1cccc(S(=O)(=O)c2cccc(S(=O)(=O)NCCCOC)c2)c1`: -4.92%; for `CN(c1ccc(C(=O)NCCC2=CCCCC2)cc1)S(C)(=O)=O`: 89.4% (active); for `COc1cccc(NC(=O)C2CCCN(c3ncnc4c3nc3n4CCCCC3)C2)c1` (stereo not given): -3.78%.
